Data taken from PubChem BioAssay (NCATS).
Records with an inconclusive call do not appear. Active and inactive are the calls of the source. Calls come from the whole dose curve; as a rule, active = well fitted cell-killing curve with a large enough effect; inconclusive = small, poorly fitted or top-dose-only effect, or effect the other way; inactive = no such curve, though single readings can be large or run the other way.

Test: Viability qHTS for spleen associated tyrosine kinase inhibitor (SYKi) drug resistant MV4-11 cells (AID 1963824); note: nearly all actives have a fitted effect of over 35% in size
Settings: SYKi-resistant MV4-11 viability, CellTiter-Glo, 72 h; series mostly up to 45 µM; viability, % of control: at the top concentration
Outline: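 CellTiter-Glo luminescence, read 10 min after reagent addition, reports viability after a 72 hr compound exposure. Cells are an MV4-11 line made resistant to SYK inhibition, seeded at 500 per well onto compound-containing plates.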
Potency is the fitted concentration of half-maximal effect.

| SMILES | Potency | viability, % of control |
| --- | --- | --- |
| COC1CC(O[C@H]2CC[C@]3(C)C4CC[C@@]5(C)C(=O)[C@]4(CC[C@@H]3C2)CC[C@@H]5C2=CC(=O)OC2)OC(C)C1OC1OC(COC2OC(CO)C(O)C(O)C2O)C(O)C(O)C1O (stereo not given in full) | 1.23 µM (active) |  |
| CC1C(=O)CC2C3C(O)CC(C(=O)O)C12CC3(C)C (stereo not given) | 20.6 µM (active) |  |
| O=C1OC(c2ccc(O)cc2)(c2ccc(O)cc2)c2ccccc21 | 18.8 µM (active) |  |
| CC1=C(CO)C2(C)CCCC(C)(C)C2C(O)C1O (stereo not given) |  | 78.5% (inactive) |
| COc1cc2ncnc(Nc3ccc(F)c(Cl)c3)c2cc1O | 9.2 µM (active) |  |
| CSCC[C@H](NC(=O)[C@H](CO)NC(=O)[C@H](CCC(=O)O)NC(C)=O)C(=O)N[C@H](C=O)CC(=O)O | 1.5 µM (active) |  |
| C/C=C(\C)C(=O)OC[C@H]1O[C@H](O[C@H]2O[C@H](CO)[C@@H](OC(=O)/C(C)=C/C)[C@H](O)[C@H]2O[C@@H]2O[C@H](CO)[C@@H](O)[C@H](O)[C@H]2O)[C@H](O[C@@H]2O[C@H](CO)[C@@H](O)[C@H](O)[C@H]2O)[C@@H](O)[C@@H]1O |  | 92.1% [at 9.25 µM] (inactive) |
| Cc1ccc(NC(=O)C(C)C)cc1C1CCN(Cc2ccc(Oc3ccc(F)c(F)c3)cc2)CC1 | 4.61 µM (active) |  |
| CC(=O)OC[C@@]12C(=O)C[C@@H](C)[C@]3(C[C@@H](c4ccoc4)OC3=O)[C@H]1CC[C@H](OC(C)=O)[C@]21CO1 |  | 87.9% [at 17.3 µM] (inactive) |
| CC1=C(C)C(=O)OC(C(C)C2C(O)CC3C4C5OC5C5(O)CC(OC6OC(CO)C(OC7OC(C)C(O)C(O)C7O)C(O)C6O)CC(O)C5(C)C4CCC32C)C1 (stereo not given) |  | 80.7% [at 17.3 µM] (inactive) |
| COc1cc(/C=C2\CC[C@H]3COC[C@@H](c4cc(F)c(F)c(F)c4)N3C2=O)ccc1-n1cnc(C)c1 | 13 µM (active) |  |
| CC(=O)OC1C(C)C2C(OC3OC(CO)C(O)C(O)C3O)OC=C(C(=O)O)C2C1OC(=O)c1ccccc1 (stereo not given) |  | 110% [at 17.3 µM] (inactive) |
| CN1C/C=C/CCOc2cccc(c2)-c2ccnc(n2)Nc2cccc(c2)C1 | 0.206 µM (active) |  |
| CC(C)(O)c1ccn2c(-c3ccc(F)c(-c4ccc(F)cc4C#N)c3)cnc2c1F | 8.2 µM (active) |  |
| CCC(C)C(=O)OC1CC(O)C23C4OCC5(C(O)CC2C1(C)C(O)O4)C3C(=O)C(O)C1(C)C(O)(c2ccoc2)CC2OC251 (stereo not given) | 0.432 µM (active) |  |
| c1ccc(C(OC2CCN(CCCc3nn[nH]n3)CC2)c2ccccc2)cc1 |  | 96.6% (inactive) |
| O=C1NC(Cc2c[nH]c3ccccc23)C(=O)NC1Cc1c[nH]c2ccccc12 (stereo not given) |  | 79.4% (inactive) |
| CC(C)(O)c1ccc2c(c1)ncn2-c1cccc(-c2ccccc2C#N)c1 | 18.4 µM (active) |  |
| COC(=O)c1ccccc1O[C@@H]1O[C@H](CO[C@@H]2OC[C@@H](O)[C@H](O)[C@H]2O)[C@@H](O)[C@H](O)[C@H]1O |  | 101% [at 17.3 µM] (inactive) |
| NC(=O)c1csc(C2OC(CO)C(O)C2O)n1 (stereo not given) | 8.2 µM (active) |  |

| SMILES | Potency | viability, % of control |
| --- | --- | --- |
| C=C1C[C@]23C[C@H]1CC[C@H]2[C@]1(C)CCC[C@@]2(CO)C(=O)O[C@H]([C@H]21)[C@@H]3O |  | 81.3% (inactive) |
| C[C@@H](NC(=O)[C@H](O)c1cc(F)cc(F)c1)C(=O)N[C@@H]1C(=O)N(C)c2ccccc2-c2ccccc21 | 18.4 µM (active) |  |
| CC1=C(C)C(=O)OC(C(C)C2C(O)CC3C4C5OC5C5(O)CC(OC6OC(CO)C(O)C(O)C6O)CC(O)C5(C)C4CCC32C)C1 (stereo not given) |  | 82.3% [at 17.3 µM] (inactive) |
| CC(C)C[C@H](CC(=O)NO)C(=O)N[C@H](C(=O)N[C@@H](C)C(=O)NCCN)C(C)(C)C |  | 90.6% [at 9.25 µM] (inactive) |
| COc1cccc(CN(C(=O)CC(C)(C)C)C2CC(C(=O)N3CCNCC3)N(Cc3ccc4c(c3)OCO4)C2)c1 (stereo not given) | 16.4 µM (active) |  |
| C=C1C[C@@H]2CC[C@@]34C[C@H]5O[C@H]6[C@@H](O3)[C@H]3O[C@H](CC[C@@H]3O[C@H]6[C@H]5O4)CC(=O)C[C@@H]3[C@@H](OC)[C@@H](C[C@H](O)CN)O[C@H]3C[C@H]3O[C@@H](CC[C@@H]1O2)C[C@@H](C)C3=C | 0.0005 µM (active) |  |
| OC(CC1c2ccccc2-c2cncn21)C1CCCCC1 (stereo not given) | 20.6 µM (active) |  |
| CC(=O)OC[C@]12[C@H](OC(C)=O)C(=O)[C@@H]3[C@@H](OC(C)=O)[C@@]14O[C@@]3(C)COC(=O)c1cccnc1[C@@H](C)[C@H](C)C(=O)O[C@@H]([C@H](OC(C)=O)[C@@H]2OC(C)=O)[C@]4(C)O |  | 93.7% [at 17.3 µM] (inactive) |
| C[C@@H]1CCC2C(C)(C)[C@H](O)CC[C@]2(C)[C@@]12Cc1c(O)cc3c(c1O2)CN([C@@H](CCC(=O)O)C(=O)O)C3=O (stereo not given in full) |  | 93.5% [at 17.3 µM] (inactive) |
| O=C1c2ccc(Nc3ccc(F)cc3F)cc2CCc2ccc(OCC(O)CO)cc21 (stereo not given) | 9.2 µM (active) |  |
| CS(=O)(=O)c1ccc([C@@H](C[C@H]2CCC(=O)C2)C(=O)Nc2cnccn2)cc1Cl | 15.8 µM (active) |  |
| Nc1nc2ccc([N+](=O)[O-])cc2s1 | 27.3 µM (active) |  |
| CC12CCC(=O)C=C1C(O)CC1C2C(O)CC2(C)C1CC[C@]2(O)C(=O)CO (stereo not given in full) |  | 90% [at 9.25 µM] (inactive) |
| CCCCC(CC)CN=C(N)NC(N)=NCCCCCCN=C(N)NC(N)=NCC(CC)CCCC (stereo not given) | 2.66 µM (active) |  |
| Cc1c(Cl)cccc1S(=O)(=O)Nc1nc(NCCc2ccccc2)nc2c1CN(Cc1ccccc1)CC2 | 13 µM (active) |  |
| O=c1[nH]c2ccccc2n1CCN1CCN(c2cccc(C(F)(F)F)c2)CC1 | 23.1 µM (active) |  |
| CC1CC(=O)C2=C(O1)OC1(C)CCC3C(C)(C)C4OC4C(=O)C3(C)C1C2 (stereo not given) |  | 87.9% (inactive) |
| COc1cc(O)c2c(c1Cl)CC(C)OC2=O (stereo not given) |  | 97.9% (inactive) |
| Cc1cn2c(n1)Cc1ccc(Cl)cc1C(c1ccc(N)cc1)=N2 | 18.4 µM (active) |  |
| COC(=O)C1=CO[C@@H](O[C@@H]2O[C@H](CO)[C@@H](O)[C@H](O)[C@H]2O)/C(=C\CO)[C@@H]1CC(=O)OCCc1ccc(O)cc1 |  | 102% [at 17.3 µM] (inactive) |
